Assay [1] concerns the target Albumin (Bos taurus) (UniProt P02769). Put plainly: compounds binding labelled BSA control protein – biochemical, small-molecule microarray, Alexa647 label, 635/667 nm fluorescence, artefact control for SMM control protein annotation, profiling panel (AID 1118).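 Note: score merges 667 nm emission intensity and signal-to-noise per printed compound spot.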 The conditions noted are these: BSA-A647 binding, fluorescence 635 nm, higher = more signal.
Assay [2] can be described thus: probe aXIP binding to arrayed compounds – biochemical, NeuroSMM set, 635/667 nm fluorescence, primary screen (AID 1119).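 Note: probe is the protein aXip251-270 applied at 1 µg/mL to compound-printed slides; binding of probe to printed compounds measured as 667 nm fluorescence plus signal to noise.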 The conditions noted are these: small-molecule microarray, higher = more signal, called active from +8 up or from −8 down.
Assay [3] is described as follows: probe aNOTCH3 binding on compound microarray – biochemical, small-molecule microarray, 635/667 nm fluorescence, primary screen (AID 1120).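 Note: probe is a biotin-tagged antibody raised against NOTCH3 rather than NOTCH3 protein; score merges spot fluorescence near 667 nm with spot signal to noise.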 The note with it: higher = more signal.
The nature of assay [4]: probe aNOTCH2 binding on compound microarray – biochemical, small-molecule microarray, 635/667 nm fluorescence, primary screen (AID 1121).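 Note: score merges feature fluorescence read at 667 nm with its signal to noise.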 The conditions noted are these: higher = more signal.
Assay [5] deals with Carbonic anhydrase 2 (Homo sapiens) (UniProt P00918). The experiment in a line: compounds binding carbonic anhydrase 2 – biochemical, small-molecule microarray, Alexa647-labelled CAII, profiling panel (AID 1122). The note with it: CAII-A647 binding fluorescence, higher = more signal.
Assay [6] in a line: COS7 lysate on small-molecule microarray, probe aHis, 635 nm (AID 1123).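 Note: z-score combines 667nm fluorescence intensity with signal-to-noise per printed compound spot.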 The note with it: COS7 cell lysate, fluorescence, higher = more signal.
Assay [7] in a line: probe aLAP1 signal on lysate-treated microarray – cell lysate, small-molecule microarray, COS7 lysate, primary screen (AID 1124).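 Note: lysate comes from COS7 cells expressing LAP1 and is applied at 0.3 µg/mL; score merges spot fluorescence near 667 nm with signal-to-noise over triplicate slides.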 The note with it: probe aLAP1, fluorescence, higher = more signal.
The test system of assay [8] is Sam68 (KHDRBS1). The experiment in a line: compounds binding KHDRBS1 protein – biochemical, small-molecule microarray, 635 nm fluorescence, primary screen (AID 1125).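 Note: score merges 667 nm channel intensity with signal to noise over triplicate slides.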 The note with it: higher = more signal.
The test system of assay [9] is Chordin-like protein 2 (CHRDL2). Put plainly: compounds binding chordin-like 2 – biochemical, small-molecule microarray, 635 nm fluorescence, primary screen (AID 1126).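 Note: printed compound slides probed with Chrdl2 protein at 4 µg/mL for 1 h at 4 C; score merges 667 nm emission intensity with signal to noise over three replicate slides.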 The note with it: fluorescence 635 nm, higher = more signal.
Assay [10] addresses Concanavalin-A (Canavalia ensiformis) (UniProt P02866). The experiment in a line: compounds binding concanavalin A lectin – biochemical, small-molecule microarray, Alexa647 label, 635 nm, artefact control for SMM control protein annotation, primary screen (AID 1127).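 Note: z combines 667 nm emission intensity with signal-to-noise across three replicate slides.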 The note with it: ConA-A647 binding fluorescence, higher = more signal.
A short description of assay [11]: compounds binding Alexa647 anti-His antibody – biochemical, small-molecule microarray, 635 nm fluorescence, artefact control for SMM control protein annotation, primary screen (AID 1128).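 Note: score merges feature fluorescence with signal-to-noise for each printed compound spot.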 The note with it: higher = more signal.
Assay [12] concerns Human papillomavirus type 1a E7 protein (residues 1-88). Put plainly: HPV1a E7 small-molecule binders, primary screen, biochemical, small-molecule microarray, residues 1-88, 635 nm (AID 1129). The conditions noted are these: small-molecule microarray binding, fluorescence 635 nm; higher = more signal.
Assay [13] concerns the target Focal adhesion kinase 1 (Homo sapiens) (UniProt Q05397). The experiment in a line: PTK2 protein binding on printed compound slides – biochemical, small-molecule microarray, 635/667 nm fluorescence, BSA, DTT, primary screen (AID 1130).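 Note: composite of spot emission at 667 nm and signal to noise over triplicate slides.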 The note with it: 635 nm fluorescence, higher = more signal.
Assay [14] deals with Fibrinogen (Alexa647-labelled). The experiment in a line: Alexa647-fibrinogen binding to printed small molecules – biochemical, small-molecule microarray, 635/667 nm fluorescence, artefact control for SMM control-protein annotation, profiling panel (AID 1131).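 Note: z-score merges 667 nm fluorescence with per-spot signal-to-noise over triplicate slides.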 The conditions noted are these: fibrinogen-A647 binding fluorescence, higher = more signal.
Assay [15] addresses Follistatin (Homo sapiens) (UniProt P19883). Put plainly: FST protein binding to printed compounds – biochemical, small-molecule microarray, 635/667 nm fluorescence, primary screen (AID 1132). The conditions noted are these: 635 nm fluorescence, higher = more signal.
Assay [16] has as its target Fibroblast growth factor 2 (Homo sapiens) (UniProt P09038). The experiment in a line: basic fibroblast growth factor binding to printed compounds – biochemical, small-molecule microarray, 635/667 nm fluorescence, primary screen (AID 1133). The note with it: FGF2, fluorescence 635/667, higher = more signal.
The nature of assay [17]: JC-1 mitochondrial potential readout, lung cancer cells – cell-based, A549, JC-1 fluorescence, basal, 24 h, 100 nL, profiling panel (AID 1138).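 Note: A549 lung adenocarcinoma cells under basal conditions with no added stimulus; test concentration not given here.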 The conditions noted are these: higher = more signal.
Assay [18] relates to Lefty1. The experiment in a line: Lefty1 protein binding to printed compounds – biochemical, small-molecule microarray, 635/667 nm fluorescence, primary screen (AID 1139). The conditions noted are these: fluorescence 635/667, higher = more signal.
For assay [19], the system named is wheat germ agglutinin (Triticum aestivum), Alexa647-labelled. Put plainly: Alexa647-WGA lectin binding to printed small molecules – biochemical, small-molecule microarray, 635/667 nm fluorescence, artefact control for SMM control-protein annotation, profiling panel (AID 1140).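 Note: score merges 667 nm feature emission with signal to noise over triplicate slides.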 The conditions noted are these: WGA-A647 binding, 635 nm fluorescence, higher = more signal.

Assay [20] has as its target Luciferin 4-monooxygenase (Photinus pyralis) (UniProt P08659). Put plainly: inhibition of purified Photinus pyralis luciferase – biochemical, luminescence, purified enzyme, 2006 set, primary screen (AID 1141).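 Note: cell-free assay with purified firefly luciferase at 100 ng per well in PBS; test concentration not given here.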 The note with it: purified firefly luciferase, SteadyGlo luminescence, 30 min; higher = more signal, called active from +8 up or from −8 down.

SMILES strings stand for the structures. Activity calls are given as the source filed them.

Sequence of Luciferin 4-monooxygenase (Photinus pyralis) (P08659 whole entry, looked up): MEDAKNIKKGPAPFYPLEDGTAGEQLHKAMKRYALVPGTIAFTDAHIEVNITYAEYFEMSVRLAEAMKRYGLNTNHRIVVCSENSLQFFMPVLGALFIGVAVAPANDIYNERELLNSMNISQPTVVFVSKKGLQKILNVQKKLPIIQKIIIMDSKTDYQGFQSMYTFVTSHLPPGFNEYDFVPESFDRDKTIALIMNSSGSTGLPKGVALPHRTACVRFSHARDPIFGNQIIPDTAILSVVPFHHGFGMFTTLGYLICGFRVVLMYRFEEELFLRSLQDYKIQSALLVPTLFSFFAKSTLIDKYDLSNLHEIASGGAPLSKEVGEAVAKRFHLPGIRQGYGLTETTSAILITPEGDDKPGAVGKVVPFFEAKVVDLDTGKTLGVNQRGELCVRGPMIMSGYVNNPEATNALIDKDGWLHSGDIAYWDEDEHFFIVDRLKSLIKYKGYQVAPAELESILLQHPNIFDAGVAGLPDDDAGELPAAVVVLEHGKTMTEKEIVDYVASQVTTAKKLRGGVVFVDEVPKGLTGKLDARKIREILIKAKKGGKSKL
Sequence of Focal adhesion kinase 1 (Homo sapiens) (Q05397 whole entry, looked up): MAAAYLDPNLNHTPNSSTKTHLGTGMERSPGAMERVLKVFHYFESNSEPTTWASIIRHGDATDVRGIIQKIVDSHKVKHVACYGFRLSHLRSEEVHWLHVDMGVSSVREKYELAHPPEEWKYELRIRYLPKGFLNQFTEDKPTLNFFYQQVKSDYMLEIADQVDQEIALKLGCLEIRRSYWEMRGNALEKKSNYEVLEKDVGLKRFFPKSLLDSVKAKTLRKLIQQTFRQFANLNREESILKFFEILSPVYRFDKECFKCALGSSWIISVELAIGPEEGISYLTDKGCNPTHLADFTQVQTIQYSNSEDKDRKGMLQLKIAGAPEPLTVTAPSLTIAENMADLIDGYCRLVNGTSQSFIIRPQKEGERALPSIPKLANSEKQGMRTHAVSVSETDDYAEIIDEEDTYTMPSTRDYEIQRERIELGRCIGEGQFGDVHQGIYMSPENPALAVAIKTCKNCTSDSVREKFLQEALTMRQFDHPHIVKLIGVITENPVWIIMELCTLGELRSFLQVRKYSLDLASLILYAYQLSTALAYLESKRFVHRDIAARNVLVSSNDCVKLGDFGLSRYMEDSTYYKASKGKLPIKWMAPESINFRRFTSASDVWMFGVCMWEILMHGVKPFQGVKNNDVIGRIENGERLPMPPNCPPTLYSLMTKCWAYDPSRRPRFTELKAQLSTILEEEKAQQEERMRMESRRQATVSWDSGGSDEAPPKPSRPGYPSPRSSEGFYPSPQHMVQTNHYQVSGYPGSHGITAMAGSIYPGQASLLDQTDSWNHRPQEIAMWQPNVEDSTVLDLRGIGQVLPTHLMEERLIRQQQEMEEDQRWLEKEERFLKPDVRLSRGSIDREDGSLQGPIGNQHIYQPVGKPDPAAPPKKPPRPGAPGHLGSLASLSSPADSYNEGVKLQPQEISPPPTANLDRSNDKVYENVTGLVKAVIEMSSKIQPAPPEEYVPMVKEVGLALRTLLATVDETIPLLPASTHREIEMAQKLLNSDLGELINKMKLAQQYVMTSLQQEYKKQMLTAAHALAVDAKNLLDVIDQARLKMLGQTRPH
Sequence of Albumin (Bos taurus) (P02769 whole entry, looked up): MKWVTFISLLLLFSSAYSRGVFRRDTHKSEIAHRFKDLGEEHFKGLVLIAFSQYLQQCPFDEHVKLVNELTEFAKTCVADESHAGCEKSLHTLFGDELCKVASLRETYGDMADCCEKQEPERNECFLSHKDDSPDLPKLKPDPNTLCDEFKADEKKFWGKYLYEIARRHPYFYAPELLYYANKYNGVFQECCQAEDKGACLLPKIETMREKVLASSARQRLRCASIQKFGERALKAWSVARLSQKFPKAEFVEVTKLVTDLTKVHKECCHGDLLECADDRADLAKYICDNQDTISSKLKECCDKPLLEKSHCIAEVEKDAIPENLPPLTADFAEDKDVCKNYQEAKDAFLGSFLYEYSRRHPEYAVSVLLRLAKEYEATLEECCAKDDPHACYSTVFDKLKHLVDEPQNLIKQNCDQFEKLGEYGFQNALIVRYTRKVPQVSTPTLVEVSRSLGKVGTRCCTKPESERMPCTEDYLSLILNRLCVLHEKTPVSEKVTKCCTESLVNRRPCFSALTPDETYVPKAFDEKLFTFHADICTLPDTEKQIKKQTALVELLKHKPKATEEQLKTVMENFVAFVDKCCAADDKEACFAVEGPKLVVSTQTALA
Sequence of Follistatin (Homo sapiens) (P19883 whole entry, looked up): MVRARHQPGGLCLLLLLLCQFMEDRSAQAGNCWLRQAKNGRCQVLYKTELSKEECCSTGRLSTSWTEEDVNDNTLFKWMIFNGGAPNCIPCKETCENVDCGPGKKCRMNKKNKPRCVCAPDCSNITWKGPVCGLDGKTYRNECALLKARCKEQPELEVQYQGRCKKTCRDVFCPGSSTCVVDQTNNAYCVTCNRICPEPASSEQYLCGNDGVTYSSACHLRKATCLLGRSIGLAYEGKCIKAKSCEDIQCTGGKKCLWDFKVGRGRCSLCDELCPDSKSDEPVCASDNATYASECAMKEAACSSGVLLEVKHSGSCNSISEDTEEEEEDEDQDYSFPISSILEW
Sequence of Fibroblast growth factor 2 (Homo sapiens) (P09038 whole entry, looked up): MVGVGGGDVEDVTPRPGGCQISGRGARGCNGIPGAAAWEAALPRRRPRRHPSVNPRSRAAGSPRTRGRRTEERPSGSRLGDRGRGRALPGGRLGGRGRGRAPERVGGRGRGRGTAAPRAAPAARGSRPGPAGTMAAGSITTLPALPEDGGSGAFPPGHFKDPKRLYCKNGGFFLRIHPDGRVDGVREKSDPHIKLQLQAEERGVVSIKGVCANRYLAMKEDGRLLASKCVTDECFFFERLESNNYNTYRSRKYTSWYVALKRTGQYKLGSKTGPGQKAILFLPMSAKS
Sequence of Concanavalin-A (Canavalia ensiformis) (P02866 whole entry, looked up): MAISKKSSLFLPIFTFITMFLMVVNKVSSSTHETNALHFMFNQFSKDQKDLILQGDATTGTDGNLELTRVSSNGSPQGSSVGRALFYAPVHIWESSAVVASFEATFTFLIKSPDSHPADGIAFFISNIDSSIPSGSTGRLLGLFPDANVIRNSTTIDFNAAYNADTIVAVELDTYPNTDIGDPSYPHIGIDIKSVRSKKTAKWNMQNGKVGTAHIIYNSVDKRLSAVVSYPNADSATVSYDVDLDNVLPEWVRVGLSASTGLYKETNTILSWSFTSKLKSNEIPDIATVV

`O=C1[C@H]2[C@H]3[C@H](O)[C@H](O)CC(=NOCc4ccccc4)[C@H]3CC[C@H]2C(=O)N1c1ccc(F)cc1F`: the composite z-score in assay [1] was 0.155; in assay [3], -0.308; in assay [4], -0.265; in [5], 0.784; in assay [6] it was -0.137; in assay [7] it was -0.713. Moreover, the composite z-score in assay [8] is -0.626; in assay [9], 0.0499; in [10], -0.111; in assay [11] it was 0.492; in assay [12], -0.0368; in assay [13] it was 0.145. For the same compound, the composite z-score was -0.898 in [14]; -0.273 in assay [15]; 0.0342 in assay [16]; -0.0947 in assay [18]; 0.146 in [19]. In addition, the composite Z-score in assay [2] was -0.801 (inactive). The figures for the z-score in [17] and in assay [20] were -0.206 and 0.522 (inactive), respectively.

With `C#CCCCON=C1C[C@@H](O)[C@@H](O)[C@@H]2[C@@H]3C(=O)N(Cc4ccccc4)C(=O)[C@@H]3CC[C@H]12`, the composite z-score is 0.344 in assay [1]; -0.056 in assay [3]; -0.2 in assay [4]; -0.009 in [5]; 0.363 in assay [6]; -0.316 in assay [7]. Also, the composite z-score in assay [8] was -0.0716; in assay [9] it was 0.477; in assay [10], 0.372; in assay [11], 0.0056; in [12], 0.126; in [13], 0.256. Also, the composite z-score in [14] is -0.307; in [15], 0.592; in assay [16], 0.171; in assay [18], 0.582; in assay [19], 0.253. Moreover, the composite Z-score in [2] is 0.497 (inactive). Besides, the z-score was -0.732 in assay [17] and 0.883 (inactive) in assay [20].

With `CCOC(=O)[C@H](CC(C)C)NC(=O)CCC1CC(OC(=O)NCc2cccc3ccccc23)CC2(CCCC(COC(=O)NCCN3CCOCC3)O2)O1` (stereo not given in full), the composite z-score is 0.363 in [1]; -0.0014 in [3]; -0.19 in assay [4]; 0.306 in assay [5]; 0.934 in [6]; 0.324 in assay [7]. Also, the composite z-score in [8] is 1.3; in assay [9], 0.915; in assay [10], 0.793; in assay [11], 0.804; in assay [12] it was 1.17; in [13], 0.465. The composite z-score is 0.356 in [14]; 0.68 in assay [15]; 0.685 in assay [16]; 0.551 in assay [18]; 0.255 in [19]. Also, the composite Z-score in [2] was 0.0928 (inactive). The z-score is 0.154 in [17] and 1.03 (inactive) in assay [20].

Take `COC(=O)[C@]1(CO)N=C(c2ccc(OCCCO)cc2)O[C@@H]1c1ccccc1N=[N+]=[N-]`: the composite z-score in [1] was -1.02; in assay [3], -0.112; in [4], -0.0629; in [5], 0.771; in assay [6], 4.01; in [7], 0.758. Also, the composite z-score was 1.29 in assay [8]; 0.94 in assay [9]; 0.545 in assay [10]; 1.3 in assay [11]; 0.541 in assay [12]; -0.277 in assay [13]. Further, the composite z-score is 0.633 in assay [14]; 1.43 in [15]; 1.6 in assay [16]; 0.83 in assay [18]; -0.119 in assay [19]. For the same compound, the composite Z-score in assay [2] was 1.73 (inactive). Moreover, the values for the z-score in [17] and in [20] were 0.299 and -1.64 (inactive), respectively.

For `Cc1ccc(S(=O)(=O)N[C@@H]2COC(=O)[C@H](C)COC(=O)CC=C[C@H]2C)cc1`, the composite z-score is -0.601 in assay [1]; -0.224 in assay [3]; -0.0817 in assay [4]; -0.271 in assay [5]; -0.32 in assay [6]; -0.7 in assay [7]. In addition, the composite z-score in [8] was 0.0715; in [9] it was 1.23; in assay [10], -0.0405; in [11], -0.419; in [12], -0.0268; in [13], -0.232. The composite z-score is -0.305 in assay [14]; 1.35 in assay [15]; 0.98 in [16]; 1.38 in assay [18]; -0.277 in assay [19]. In addition, the composite Z-score in assay [2] was -0.186 (inactive). Moreover, the figures for the z-score in assay [17] and in [20] were 0.26 and -0.181 (inactive), respectively.

For the compound `CCN(CC)c1ccc(N2CC=CC34O[C@@H]5/C=C\CCC(C)OC(=O)C5[C@H]3C(=O)N(CCCO)[C@@H]4C2=O)cc1` (stereo not given in full), the composite z-score in assay [1] was -0.909; in [3], -0.185; in assay [4] it was -0.189; in [5], 0.868; in [6], -0.368; in assay [7], -0.0197. Further, the composite z-score in [8] was -0.383; in assay [9], -0.618; in assay [10] it was -0.608; in assay [11] it was 0.494; in assay [12], -0.191; in assay [13], -0.216. Besides, the composite z-score was -0.892 in assay [14]; -0.247 in assay [15]; -0.615 in assay [16]; -0.784 in assay [18]; -0.529 in [19]. Besides, the composite Z-score in assay [2] was 0.589 (inactive). The z-score in assay [17] is 0.881; in assay [20] it was -0.936 (inactive).

These data come from PubChem BioAssay.
